The whole screen tested about 13,000 compounds, of which about 3,200 (25%) showed an effect of 50% or more. Some of the results follow.
test system: P. falciparum stage V gametocytes; parameters: BacTiter-Glo ATP luminescence viability of purified stage V gametocytes in 384-well plates, per cent inhibition versus DMSO; conditions: 48 h, 5 µM; inhibitor

Compound	% Inhibition [%]
Cc1cccc2nc(-c3cccc(-c4cccc(NC(=O)Cc5ccc[n+]([O-])c5)c4)c3)[nH]c12 [TCMDC-136992]	24.81
CCOC(=O)C1CCN(CCOc2cc(NC(=O)/C=C/c3ccccc3Cl)ccc2Br)CC1 [TCMDC-140963]	-16.5
Cc1ccc(CN2CCCN(Cc3cccc(NC(=O)c4cc5ccccc5s4)c3)CC2)cc1C [TCMDC-141879]	80.31
CCOc1ccc(-c2nonc2NC(=O)c2ccc(OC(C)C)cc2)cc1OCC [TCMDC-125276]	7.159
O=C(Nc1cccc(-c2nc3ccccc3[nH]2)c1)c1ccc(-c2cccc([N+](=O)[O-])c2)o1 [TCMDC-125228]	18.9
O=C1OC2(CN1CC1CCN(Cc3ccc(O)cc3Cl)C1)c1ccccc1-c1ccccc12 (stereo not drawn) [TCMDC-136313]	14.23
O=C(/C=C/c1ccccc1F)NC1CCC(CCN2CCc3ccc(-c4cccnc4)cc3CC2)CC1 (stereo not drawn) [TCMDC-140229]	-63.4
NC1CCCN(Cc2ccc(-c3ccc(-c4nc5ccccc5[nH]4)s3)cc2)C1 (stereo not drawn) [TCMDC-133849]	41.97
Cc1cc(NCCC(=O)NCCOc2ccccc2)nc(Nc2ccccc2)n1 [TCMDC-134732]	39.63
CC[C@H](C)CNC(=O)c1cncc(-c2ccc(CNCCCc3ccccc3)cc2)c1 [TCMDC-134246]	-1.463
C[C@H](NC(=O)[C@H](CCCCNC(=O)OC(C)(C)C)NC(=O)OC(C)(C)c1ccc(-c2ccccc2)cc1)C(=O)OCc1ccccc1 [TCMDC-131396]	15.4
O=C(NC1CCC1)C1CCN(C(c2ccc(Cl)cc2)c2ccc(Cl)cc2)CC1 [TCMDC-135520]	57.43
COc1ccc(CNC2CCN(C)CC2)cc1-c1ccc(S(=O)(=O)NCCc2ccccn2)c(F)c1 [TCMDC-132264]	102.9
O=C(Nc1ccc2c(c1)CCN2C1CCN(Cc2cc(F)cc(F)c2F)C1)c1ccco1 (stereo not drawn) [TCMDC-135071]	-23.05
Cc1cccc(-c2nc3[nH]c(=O)cc(NC(=O)C(C)C)n3n2)c1 [TCMDC-125001]	-2.254
COc1cccc(NC(=O)Cn2c(C)c(C(=O)C(F)(F)F)c3ccccc32)c1 [TCMDC-123800]	60.17
Cc1cc(O)c(C(C)C)cc1C1(c2cc(C(C)C)c(O)cc2C)OC(=O)c2ccccc21 [TCMDC-123951]	-40.8
O=[N+]([O-])c1cccc(CNC2CCN(Cc3ccc(C(F)(F)F)cc3)CC2)c1 [TCMDC-141204]	-3.032
CCCC1N=C(N)N=C(N)N1c1ccccc1 (stereo not drawn) [TCMDC-131293]	-19.04
COc1ccc(CN2CCCC(Nc3ccc(F)c(F)c3)C2)c(O)c1 (stereo not drawn) [TCMDC-124607]	5.364
O=S(=O)(c1ccc(OCc2ccc(Cl)cc2)cc1)c1cc2c(cc1O)CCN(C1CCC1)CC2 [TCMDC-135997]	28.22
CCc1ccc(O)c(-c2cc(C(=O)Nc3ccc(OC)c(Cl)c3)[nH]n2)c1 [TCMDC-125072]	5.954
N#Cc1cc(C(=O)Nc2ccccc2)c(N)nc1SCC(=O)NC(c1ccccc1)c1cccs1 (stereo not drawn) [TCMDC-124880]	-24.84

Compound	% Inhibition [%]
CCC(CC)N1C(=O)C(c2ccccc2)(c2ccccc2)N=C1N [TCMDC-136516]	-14.59
Cc1cc(N2Cc3ccccc3C2)nc(Nc2cccc(C#N)c2)n1 [TCMDC-134199]	-14.79
NC(N)=NC(=O)Nc1cc(Br)c(Cl)c(C(F)(F)F)c1 [TCMDC-137513]	-25.86
O=C1OC(c2ccccc2)(c2ccccn2)CN1C1CCN(Cc2cccn2-c2ccc(Cl)cc2)CC1 (centres unmarked) [TCMDC-134418]	32.68
COc1ccc(CCn2c(=N)c(C(=O)NCc3ccccc3)cc3c(=O)n4cccc(C)c4nc32)cc1 [TCMDC-124473]	6.095
Cc1cc(N2CCOCC2)nc2ccc(NC(=O)c3ccc(Cl)c([N+](=O)[O-])c3)cc12 [TCMDC-125441]	-11.29
Cc1[nH]c(C)c(-c2ccc(-c3cccc(OC(F)(F)F)c3)nc2)c(=O)c1Cl [TCMDC-136286]	5.058
N#Cc1ccc(-c2ccc(C(=O)NCCCCN3CCC(n4cnc5ccccc54)CC3)cc2)cc1 [TCMDC-138796]	-25.18
CS(=O)(=O)c1ccc(Nc2ncc(-c3ccc(S(C)(=O)=O)cc3)c(OCC(F)(F)F)n2)cc1 [TCMDC-138524]	24.49
O=C(/C=C/c1ccc(Cl)c(Cl)c1)N1CCC(CN2CCC(c3c(-c4ccc(F)cc4)[nH]c4ccccc34)CC2)CC1 [TCMDC-140654]	18.04
CC(C)N(CCOc1ccc2c(c1)N(C(=O)Nc1cc(Br)cc(C(F)(F)F)c1)CC2)C(C)C [TCMDC-140250]	-0.9347
O=C(Nc1ccc(-c2nc3ccccc3[nH]2)cc1)c1ccc(S(=O)(=O)N2CCCCC2)cc1 [TCMDC-125834]	-22.63
CS(=O)(=O)CCNCc1nc(-c2ccc3c(=O)[nH]cnc3c2)cs1 [TCMDC-138539]	107
COc1ccc2ccccc2c1CNCCCCCCNCc1c(OC)ccc2ccccc12 [TCMDC-137915]	112.9
Cc1nc2ccc3nc(NC(=O)c4ccno4)sc3c2s1 [TCMDC-124989]	-34.07
CC(C)CN1CCC(COc2ccc3ncn(-c4cc(O[C@H](C)c5ccccc5C(F)(F)F)c(C(N)=O)s4)c3c2)CC1 [TCMDC-135856]	86.18
O=C(NCCN1CCC(c2ncc(-c3ccccc3)o2)CC1)c1ccc(NC(=O)c2ccc(Cl)cc2)cc1 [TCMDC-138483]	-8.107
COc1ccc(-c2ccc(NC(=O)c3ccc(Cl)cc3)cc2)cc1CN1CCNCC1 [TCMDC-133338]	93.69
COc1cc(NC(=O)/C=C/c2cccc3ccoc23)ccc1OCCN(C(C)C)C(C)C [TCMDC-139958]	3.846
N#Cc1ccc(N(CCOC(=O)c2ccc(Br)s2)Cc2ccccc2C(F)(F)F)cc1C(F)(F)F [TCMDC-135739]	59.47
CC(C)(CN)c1nc(-c2ccc(Cl)c(O)c2)c(-c2ccnc(N)n2)[nH]1 [TCMDC-141019]	-19.39
Fc1ccccc1CNc1ncc(-c2ccsc2)c(-c2nccs2)n1 [TCMDC-125366]	77.55
CCCC(CNCc1cccc(OCC)c1)CNc1cc(=O)c2ccccc2[nH]1 (stereo not drawn) [TCMDC-139432]	35.2

Compound	% Inhibition [%]
FC(F)(F)COc1c(CNCCCCCCNCc2ccc3ccccc3c2OCC(F)(F)F)ccc2ccccc12 [TCMDC-137833]	67.85
COc1ccc(-c2cccc(NC(=O)c3cccc(F)c3)c2)cc1CN1CCCN(C)CC1 [TCMDC-132619]	89.96
N#Cc1c(N2CCN(c3ccc(F)cc3)CC2)nc(N)c2c(N)nc3c(c12)CC(=O)N3C1CC1 [TCMDC-124490]	43.84
N#Cc1ccc(-c2ccc(C(=O)NCCCCN3CCC(c4cc(Br)c5c(c4OCC(N)=O)CCCC5)CC3)cc2)cc1 [TCMDC-135263]	-29.4
COc1ccc(CCN(C)CCCOc2ccc(NC(=O)c3cccc4c(=O)c5ccccc5[nH]c34)cc2)cc1OC [TCMDC-132116]	43.65
O=C(/C=C/c1ccc(Cl)c(Cl)c1)N1CCC(CCN2CCC(c3nc4ccc(O)cc4[nH]3)CC2)CC1 [TCMDC-140127]	-21.57
Cc1cc(CNCCCCCCCNCc2ccc(Cl)cc2)ccc1O [TCMDC-140417]	-6.741
O=C(/C=C/c1ccc(Cl)c(Cl)c1)NCCCCCN1CCCN(C(=O)Nc2ccc(OC(F)F)cc2)CC1 [TCMDC-135756]	-55.78
CC(=O)c1sc2ccccc2c1O [TCMDC-125829]	14.25
O=C(Nc1cc(C(F)(F)F)cc(C(F)(F)F)c1)c1cc(Cl)ccc1O [TCMDC-125465]	22.2
COc1ccc2nccc([C@@H](O)CN3CCC(NS(=O)(=O)c4cc5c(cc4Cl)SCC(=O)N5)CC3)c2c1 [TCMDC-141159]	4.839
Cc1noc(C)c1-c1ccc2c(Nc3cccc4c3-c3ccccc3C4=O)c(C(=O)NCc3ccccc3I)cnc2c1 [TCMDC-136308]	93.19
O=C(Nc1cccc(OCc2ccccc2)c1)c1ccc(CN2CCC(Cc3ccccc3)CC2)cc1 [TCMDC-136885]	-23.99
Cc1ccc(-n2[nH]c(C)c(N=Nc3cccc(-c4cccc(NC(=O)OC(C)(C)C)c4)c3O)c2=O)cc1C [TCMDC-141045]	81.95
COc1ccc2nc(Nc3nc(-c4ccccn4)cs3)sc2c1 [TCMDC-125541]	1.427
N#Cc1cncc(-c2nc3c(N4CCCC(N)C4)cccc3n2CCNCc2ccccc2)c1 (centres unmarked) [TCMDC-135364]	-9.75
CS(=O)(=O)N(c1ccccc1)c1cc(C(=O)N[C@@H](Cc2ccccc2)[C@H](O)CNC2CC2)cc(N2CCCC2=O)c1 [TCMDC-138891]	19.46
c1cc(CN2CCC(CCN3CCCCC3)CC2)cc(-c2csc(-c3nc4ccccc4[nH]3)c2)c1 [TCMDC-133919]	95.43
CN(Cc1c(Cl)cnn1C)S(=O)(=O)c1ccc2ccccc2c1 [TCMDC-124903]	3.551
COc1cc2nc(NCCn3nc(C)cc3C)nc(NCCc3ccccc3)c2cc1OC [TCMDC-135473]	52.48
CCc1cn2c3c(cc(C(=O)N[C@@H](Cc4ccccc4)[C@H](O)CNC4CCOCC4)cc13)N(CC(F)(F)F)S(=O)(=O)CC2 [TCMDC-135652]	61.24
C[C@@H](Oc1cc(-n2cnc3ccc(OCC4CCN(S(C)(=O)=O)CC4)cc32)sc1C(N)=O)c1ccccc1C(F)(F)F [TCMDC-135685]	34.9

Reference: publication PMC4552634, “A New Set of Chemical Starting Points with Plasmodium falciparum Transmission-Blocking Potential for Antimalarial Drug Discovery” (PLoS ONE, 2015)
